The nature of experiment [1]: Quantitative High-Throughput drug screen in 47 multiple myeloma cell lines against the NCATS MIPE library collection: KMS26_JCRB cell viability assay (AID 1918975). Also: nearly all actives have a fitted effect of over 45% in size. An outline of the steps:
(§1)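 Steps: seed 500 cells per well; pin-transfer MIPE 4.0 library; incubate 48 h at 37C, 5% CO2, humidified; add CellTiter-Glo, 5 min room temperature; read luminescence.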

Experiment [2] in a line: Quantitative High-Throughput drug screen in 47 multiple myeloma cell lines against the NCATS MIPE library collection: MOLP8_DSMZ cell viability assay (AID 1918977). Also: nearly all actives have a fitted effect of over 45% in size. The method, boiled down: (§2)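 MIPE 4.0 approved/investigational drugs; 500 cells/well; 48 h 37 °C humidified 5% CO2; CTG luminescence readout; DMSO = 100%, media = 0% viability.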
Experiment [3] is described as follows: Quantitative High-Throughput drug screen in 47 multiple myeloma cell lines against the NCATS MIPE library collection: NCIH929_DSMZ cell viability assay (AID 1918978). Also: nearly all actives have a fitted effect of over 35% in size. Also: potency is read from the fitted curve at half-maximal effect. The method, boiled down: as §2
Experiment [4] in a line: Quantitative High-Throughput drug screen in 47 multiple myeloma cell lines against the NCATS MIPE library collection: MM1R_ATCC cell viability assay (AID 1918981). Also: nearly all actives have a fitted effect of over 35% in size. Also: potency is read from the fitted curve at half-maximal effect. An outline of the steps:
as §2

Experiment [5] is described as follows: Quantitative High-Throughput drug screen in 47 multiple myeloma cell lines against the NCATS MIPE library collection: LP1_DSMZ cell viability assay (AID 1918982). Also: nearly all actives have a fitted effect of over 35% in size. Also: potency is read from the fitted curve at half-maximal effect. The method, boiled down:
as §2

A short description of experiment [6]: Quantitative High-Throughput drug screen in 47 multiple myeloma cell lines against the NCATS MIPE library collection: KMS28PE_JCRB cell viability assay (AID 1918983). Also: nearly all actives have a fitted effect of over 35% in size. Also: potency is read from the fitted curve at half-maximal effect. An outline of the steps: as §2
Experiment [7] can be described thus: Quantitative High-Throughput drug screen in 47 multiple myeloma cell lines against the NCATS MIPE library collection: L363_DSMZ cell viability assay (AID 1918984). Also: nearly all actives have a fitted effect of over 40% in size. Also: potency is read from the fitted curve at half-maximal effect. The method, boiled down:
as §2

Experiment [8] is described as follows: Quantitative High-Throughput drug screen in 47 multiple myeloma cell lines against the NCATS MIPE library collection: KMS34_JCRB cell viability assay (AID 1918985). Also: nearly all actives have a fitted effect of over 40% in size. Also: potency is read from the fitted curve at half-maximal effect. The method, boiled down: as §2
Experiment [9] in a line: Quantitative High-Throughput drug screen in 47 multiple myeloma cell lines against the NCATS MIPE library collection: OCIMY7_PLB cell viability assay (AID 1918987). Also: nearly all actives have a fitted effect of over 65% in size. Also: potency is read from the fitted curve at half-maximal effect. The method, boiled down: as §2
Experiment [10] can be described thus: Quantitative High-Throughput drug screen in 47 multiple myeloma cell lines against the NCATS MIPE library collection: KMS12PE_JCRB cell viability assay (AID 1918972). Also: nearly all actives have a fitted effect of over 30% in size. Also: potency is read from the fitted curve at half-maximal effect. The method, boiled down:
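Approved and investigational drugs from MIPE 4.0 were added by pin tool to 500 cells per well. After 48 hours at 37C, ATP-based CellTiter-Glo luminescence indicated remaining viability.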

The nature of experiment [11]: Quantitative High-Throughput drug screen in 47 multiple myeloma cell lines against the NCATS MIPE library collection: KMS27_JCRB cell viability assay (AID 1918970). Also: nearly all actives have a fitted effect of over 30% in size. Also: potency is read from the fitted curve at half-maximal effect. An outline of the steps: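 CellTiter-Glo luminescence after 48 h drug exposure at 37 °C; 500 cells/well, 1536-well format, pin-tool compound addition; DMSO = 100%, media-only = 0% viability.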
A short description of experiment [12]: Quantitative High-Throughput drug screen in 47 multiple myeloma cell lines against the NCATS MIPE library collection: KMS21BM_JCRB cell viability assay (AID 1918974). Particulars: ATP luminescence, 48 h; viability: at 45.8 µM (top of the series) unless noted. An outline of the steps:
as §1

Experiment [13] can be described thus: Quantitative High-Throughput drug screen in 47 multiple myeloma cell lines against the NCATS MIPE library collection: OCIMY1_PLB cell viability assay (AID 1918979). Also: nearly all actives have a fitted effect of over 35% in size. Also: potency is read from the fitted curve at half-maximal effect. An outline of the steps: as §2
Experiment [14] is described as follows: Quantitative High-Throughput drug screen in 47 multiple myeloma cell lines against the NCATS MIPE library collection: OCIMY5_PLB cell viability assay (AID 1918988). Also: nearly all actives have a fitted effect of over 65% in size. Also: potency is read from the fitted curve at half-maximal effect. An outline of the steps: as §2
The nature of experiment [15]: Quantitative High-Throughput drug screen in 47 multiple myeloma cell lines against the NCATS MIPE library collection: KMS20_JCRB cell viability assay (AID 1918973). Also: nearly all actives have a fitted effect of over 45% in size. Also: potency is read from the fitted curve at half-maximal effect. An outline of the steps: as §1
A short description of experiment [16]: Quantitative High-Throughput drug screen in 47 multiple myeloma cell lines against the NCATS MIPE library collection: MMM1_PLB cell viability assay (AID 1918976). The method, boiled down:
as §2

Experiment [17] is described as follows: Quantitative High-Throughput drug screen in 47 multiple myeloma cell lines against the NCATS MIPE library collection: MM1S_ATCC cell viability assay (AID 1918980). Also: potency is read from the fitted curve at half-maximal effect; nearly all actives have a fitted effect of over 45% in size. An outline of the steps:
as §2

A short description of experiment [18]: Quantitative High-Throughput drug screen in 47 multiple myeloma cell lines against the NCATS MIPE library collection: KMS12BM_JCRB cell viability assay (AID 1918971). Also: nearly all actives have a fitted effect of over 35% in size. The method, boiled down:
as §1

Structures are written as SMILES. Inconclusive results are not listed. The source made the active and inactive calls. Calls follow the shape of the dose curve; as a rule, active = well fitted curve in the direction sought with a large enough effect; inconclusive = small, poorly fitted or top-dose-only effect, or another doubt; inactive = no such curve, though single readings can be large; an effect the other way counts as inactive or inconclusive.

On to `CS(=O)(=O)c1ccc(C(=O)Nc2ccc(Cl)c(-c3ccccn3)c2)c(Cl)c1`, for which the Potency entry in [1], in experiment [2], in [4], in experiment [5], in experiment [6] and in experiment [7] was “inactive” in each case. Besides, the Potency result in [8] is “inactive”. Also, the Potency in [3] was 2.96 µM (active); in experiment [9], 14.8 µM (active).
With `OC[C@H](Cc1ccccc1)Nc1nc(Oc2ccc3c(c2)CCC3)nc2c1ncn2Cc1ccc(-c2ccccc2)cc1`, the Potency result in [10], in experiment [2], in experiment [4] and in experiment [6] was “inactive” each time. For the same compound, the Potency in experiment [8] was 18.7 µM (active).
Take `O=C(Nc1ccc(F)c(C(F)(F)F)c1)Nc1nnc(-c2ccncc2)s1`: the Potency result in [11], in experiment [12], in experiment [13] and in experiment [9] was “inactive” each time. For the same compound, the Potency in experiment [3] is 2.64 µM (active); in experiment [4] it was 11.8 µM (active); in experiment [5] it was 3.72 µM (active); in [14], 2.35 µM (active).
On to `NC(=O)c1cnccn1`, for which the Potency entry in experiment [11], in experiment [3], in experiment [13], in [4], in [5] and in [6] was “inactive” each time. Besides, the Potency entry in experiment [7] was “inactive”.
For `CN(C(=O)c1ccc(F)cc1C(F)(F)F)C1CCN(c2nnc(-c3ccnn3C)c3ccccc23)CC1`, the Potency is 10.5 µM (active) in experiment [15] and 0.372 µM (active) in [9].
As for `N#Cc1ccc(C(c2ccc(C#N)cc2)n2cncn2)cc1`, the Potency result in [10], in experiment [15] and in experiment [3] was “inactive” each time. Further, the Potency in experiment [16] was 11.8 µM (active); in experiment [13] it was 3.72 µM (active); in [6], 6.62 µM (active).
Consider `CC[C@@H](C)[C@H](NC(=O)[C@H](CC1CCCCC1)NC(=O)c1ccno1)C(=O)N1CCC2(CCc3ccccc32)CC1`, for which the Potency entry in experiment [11] and in [10] was “inactive” each time. The Potency was 16.6 µM (active) in [13], 13.2 µM (active) in experiment [4], 9.35 µM (active) in experiment [5] and 7.43 µM (active) in experiment [8].
`Nc1nc2c(ncn2COCCO)c(=O)[nH]1`: the Potency result in experiment [11], in experiment [15], in [1], in [2], in experiment [3] and in [5] was “inactive” throughout. The Potency entry in experiment [7] and in experiment [8] was “inactive” in each case.
Consider `Clc1ccc(Nc2nnc(Cc3ccncc3)c3ccccc23)cc1`, for which the Potency entry in experiment [11], in experiment [10], in experiment [13] and in experiment [7] was “inactive” in each case. Further, the Potency is 11.8 µM (active) in experiment [3]; 18.7 µM (active) in experiment [17]; 11.8 µM (active) in experiment [5]; 20.9 µM (active) in experiment [6]; 3.32 µM (active) in experiment [9]; 6.62 µM (active) in experiment [14].
In the case of `CCOc1ccc(Cc2cc([C@@H]3O[C@H](CO)[C@@H](O)[C@H](O)[C@@H]3O)ccc2Cl)cc1`, the Potency was 16.6 µM (active) in experiment [11], 26.4 µM (active) in [10], 18.7 µM (active) in experiment [7] and 3.72 µM (active) in [9]. The Potency result in experiment [18], in [1], in [3], in [13], in experiment [4] and in experiment [5] was “inactive” each time. Also, the Potency entry in experiment [8] and in [14] was “inactive” each time.
For `Nc1cccc(S(=O)(=O)N2CCCN(S(=O)(=O)c3ccc4c(c3)OCCO4)CC2)c1`, the Potency entry in experiment [11], in [10], in experiment [1], in [2], in experiment [3] and in [8] was “inactive” throughout. The Potency in [17] was 14.8 µM (active); in [4], 11.8 µM (active); in [5], 16.6 µM (active).
Consider `Cc1[nH]c(=O)c(C#N)cc1-c1ccncc1`, for which the Potency is 1.32 µM (active) in experiment [11] and 10.5 µM (active) in experiment [3]. Besides, the Potency entry in experiment [18], in experiment [1], in experiment [13], in experiment [4], in [6] and in experiment [7] was “inactive” each time. The Potency entry in experiment [8] is “inactive”.
As to `CCn1c(-c2nonc2N)nc2cnc(Oc3cccc(NC(=O)c4ccc(OCCN5CCOCC5)cc4)c3)cc21`, the Potency was 8.33 µM (active) in experiment [11]; 5.9 µM (active) in experiment [10]; 10.5 µM (active) in experiment [16]; 9.35 µM (active) in [3]; 18.7 µM (active) in experiment [17]; 16.6 µM (active) in experiment [4]. Further, the Potency in experiment [5] was 14.8 µM (active); in experiment [7], 8.33 µM (active); in experiment [9] it was 2.35 µM (active).
As to `CCCCNc1cc(C(=O)O)cc(S(N)(=O)=O)c1Oc1ccccc1`, the Potency result in [18], in experiment [10], in [15], in [1], in experiment [2] and in experiment [3] was “inactive” in each case. In addition, the Potency entry in [13], in experiment [4], in experiment [5], in experiment [6], in [7] and in [8] was “inactive” each time.

Values taken from PubChem BioAssay (NCATS).
